The whole screen tested about 2,300 compounds, of which about 1,400 (61%) were called active. About 29% were inconclusive and are not listed. Calls come from the whole dose curve; as a rule, active = well fitted inhibition curve with a large enough effect; inconclusive = small, poorly fitted or top-dose-only effect, or effect the other way; inactive = no such curve, though single readings can be large or run the other way. So high a share suggests a set chosen from earlier hits. The list shows a part of the results.
Potency is the fitted concentration of half-maximal effect.

The nature of the test: Confirmation screen for delayed death inhibitors of the malarial parasite plastid, 96 hour incubation. Note: nearly all actives have a fitted effect of over 60% in size. The following applies: P. falciparum luciferase growth in erythrocytes; series mostly up to 28.7 µM. An outline of the steps:
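Erythrocytes infected with luciferase-expressing P. falciparum (2% hematocrit, 0.1% parasitemia final) in RPMI 1640 with 0.5% Albumax, exposed to compounds 96 h at 37 C, 5% CO2. Growth inhibition read as decreased luciferase luminescence.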
For `O=C(c1ccccc1)N1CCCC(c2ccc(Cl)cc2)=N1`, the Potency was 12.6 µM (active).
With `CCOc1ccc(N(C(=O)c2snc(C(N)=O)c2N)C(C(=O)NCC2CCCO2)c2c[nH]c3ccccc23)cc1` (stereo not drawn) the figure was 2.82 µM (active).
For the compound `COc1cc(-c2ccc(NC(=O)NC3CC3)c(OC)c2)ccc1NC(=O)NC1CC1`, the Potency was 11.2 µM (active).
With `O=C(N[C@@H](Cc1ccccc1)C(=O)CCl)OCc1ccccc1` the entry was “inactive”; with `Cc1cc(C)cc(CC(Cc2nc3ccccc3[nH]2)c2nc3ccccc3[nH]2)c1` (stereo not drawn), 1.12 µM (active).
With `Cc1nn(Cc2ccccc2Cl)c(C)c1C(=O)Nc1nnc(C2CC2)s1` the figure was 11.2 µM (active); with `O=C(CCl)Nc1ccc(S(=O)(=O)Nc2nccs2)cc1`, 1.26 µM (active); with `O=C(OCC(=O)N1CCN(c2ccccc2)CC1)c1cc(Cl)ccc1[N+](=O)[O-]`, “inactive”.
With `O=C(O)c1ccc(O)cc1O` the figure was 2.51 µM (active); with `CC1=NCCN1CCNC(=O)Nc1ccc(F)cc1`, “inactive”.
As for `CC(C)NC(=O)c1onc(CSc2cccc3ccccc23)c1C(=O)O`, the Potency entry is “inactive”.
With `Cc1cc(Sc2nnc(N)s2)c2ccccc2n1` the figure was 5.62 µM (active); with `Cc1ccc(C)c(N2CCN(S(=O)(=O)c3ccc4c(c3)NC(=O)CS4)CC2)c1`, 8.91 µM (active).
For `CCNc1ccc(Br)cc(C(=O)/C=C/c2c(Cl)cccc2Cl)c1=O` the value was 7.08 µM (active).
For `CCOc1ccc(C2NC(=S)NC3=C2CCc2ccccc23)cc1` (stereo not drawn) the value was 14.1 µM (active); for `CCOC(=O)N1CCN(C(=O)c2ccc(Cl)c(S(=O)(=O)N3CCCC3)c2)CC1`, 12.6 µM (active).
For the compound `CNC(=S)N(CCc1c(C)[nH]c2ccc(Cl)cc12)Cc1cccnc1`, the Potency was 12.6 µM (active).
As for `CCC(=O)c1ccc(N2CCN(C(=O)c3cc([N+](=O)[O-])ccc3N3CCN(C)CC3)CC2)c(F)c1`, the Potency is 11.2 µM (active).
Turning to `C=C1CCC2[C@](C)(CO)[C@H](O)CC[C@@]2(C)[C@@H]1C/C=C1\C(=O)OC[C@H]1O` (stereo partly drawn), the Potency is 11.2 µM (active).
For `CC(C)N1CCc2c(sc(NC(=S)NC(=O)c3ccccc3)c2C#N)C1` the value was 2 µM (active).
With `CC(C)N1CCC(N2CCN(Cc3ccc(-c4ccc(Cl)cc4)o3)CC2CCO)CC1` (stereo not drawn) the figure was 5.01 µM (active); with `CC(Oc1ccc(Br)cc1)C(=O)N1CCN(c2ccccn2)CC1` (stereo not drawn), 12.6 µM (active).
For `CC(C)c1cc(NC(=O)CCl)on1` the value was 7.08 µM (active); for `O=C(/C=C/c1ccncc1)c1ccc2c(c1)OCCO2`, 12.6 µM (active); for `CCCCCCCNC(=O)C1(CC2CC(c3ccc(Cl)cc3)=NO2)CCN(C(=O)C2CCCC2)CC1` (stereo not drawn), 10 µM (active).
Regarding `Cc1cccc(OCC(=O)NNc2c3ccccc3nc3ccccc23)c1`, the Potency was 4.47 µM (active).
For `COc1cccc(Nc2ccc(N3CCCCC3)cc2)c1OC` the value was 0.355 µM (active).
For `CCOc1cc(/C=C2/C(=O)ON=C2C)ccc1OCc1ccccc1` the value was “inactive”; for `C=CCN(CC=C)C(=O)C1CCN(S(=O)(=O)c2ccc(N3CCCC3=O)cc2)CC1`, 5.01 µM (active).
With `CCc1ccc(/C=N/n2c(C)cc(C)c(C#N)c2=O)cc1` the figure was 6.31 µM (active); with `ClC(/C=N/n1cnnc1)=C/c1ccccc1`, 10 µM (active); with `O=C(C[n+]1cccc(CNC(=O)c2ccc(OC(F)F)cc2)c1)Nc1ccc(SC(F)F)cc1`, 1 µM (active).
Take `CCOc1ccc(CNC(=O)c2cc3oc4ccccc4c3n2C)cc1`: the Potency result was “inactive”.
With `COc1ccc(NC(=O)CN2CCN(S(=O)(=O)c3ccc(Br)cc3)CC2)c(OC)c1` the figure was 7.94 µM (active); with `Cc1ccc(Nc2cc(C)c3ccc(O)cc3n2)cc1C`, 0.126 µM (active); with `COc1ccc(CCC(C)N2CCC(Oc3ccc(C(=O)N4CCCC4)cc3)CC2)cc1` (stereo not drawn), 10 µM (active).
For `CCCc1c(NC(=O)Nc2ccc(F)cc2)cnn1-c1ccccc1` the value was 11.2 µM (active); for `CCN(CC)Cc1cc2[nH]c3c4ccc(Cl)cc4ncc3c2cc1OC`, 0.199 µM (active).
`O=C(c1ccc(Br)cc1)C(CN1CCOCC1)c1ccccc1` (stereo not drawn): the Potency was 3.98 µM (active).
For `O=C(c1ccc(S(=O)(=O)Cc2cc(F)ccc2F)c([N+](=O)[O-])c1)N1CCCC1` the value was 7.94 µM (active); for `COc1cccc(NC(=O)[C@H](Cc2c[nH]c3ccccc23)NC(=O)[C@@H]2Cc3ccccc3CN2)c1`, 12.6 µM (active).
In the case of `CCn1c(=O)c(CCC(=O)N2CCOCC2)c(C)c2c(C)nn(-c3ccccc3)c21`, the Potency is 10 µM (active).
For `Cc1c(C(c2ccc(Br)cc2)c2c(C)n(C)n(-c3ccccc3)c2=O)c(=O)n(-c2ccccc2)n1C` the value was 11.2 µM (active).
For `Cc1ccc(C2(C)NC(=O)N(CC(=O)N3CCN(S(=O)(=O)c4cccc(F)c4)CC3)C2=O)cc1` (stereo not drawn) the value was 7.08 µM (active); for `O=S(=O)(Nc1cccc2ncccc12)c1cccs1`, 3.55 µM (active).
For `C[C@@H]1CCC2[C@@H](C)[C@@H](O)O[C@@H]3O[C@@]4(C)CC[C@@H]1[C@@]23OO4` (stereo partly drawn) the value was 0.0251 µM (active); for `O=C(c1cccs1)N1CCCN(c2ncnc3scc(-c4ccccc4)c23)CC1`, 12.6 µM (active).
`COc1ccc(CCNc2cc(C)nc3c(-c4ccc(Cl)cc4)c(C)nn23)cc1OC`: the Potency was 11.2 µM (active).
For `Cc1ccc(C(=O)NCC(=O)NCCCc2ccccc2)s1` the value was “inactive”.
With `O=C(Nc1cccc(Br)c1)c1ccc2snnc2c1` the entry was “inactive”.
With `Clc1cccc(Cl)c1C[n+]1ccc2ccccc2c1` the figure was 1.26 µM (active); with `Fc1ccc(CNc2ccc(N3CCN(Cc4ccccc4)CC3)cc2)cc1`, 12.6 µM (active); with `CCOc1ccc2c(c1)OC(c1ccccc1)(C(F)(F)F)NC2=O` (stereo not drawn), 1.41 µM (active).
Turning to `O=C1c2ccccc2-n2c1nc1ccccc1c2=O`, the Potency is 0.501 µM (active).
With `Cc1ccccc1C(=O)N1CCN(c2ccc(NC(=O)c3ccc([N+](=O)[O-])o3)cc2)CC1` the figure was 6.31 µM (active); with `O=C(Nc1ccc(F)cc1F)c1ccc2c(c1)[nH]c(=O)n2Cc1ccc(F)cc1`, 14.1 µM (active); with `CCCOc1ccc(/C=C/C(=O)NC2CCCCC2)cc1OC`, 15.8 µM (active).
With `COc1ccc(-c2nc(N3CCN(C)CC3)sc2-c2ccc(OC)cc2)cc1` the figure was 12.6 µM (active); with `O=C1c2cc(F)ccc2-n2c1nc1ccccc1c2=O`, 0.158 µM (active).
For `CN1C(=O)Cc2cc(S(=O)(=O)N3CCN(c4cccc(C(F)(F)F)c4)CC3)ccc21` the value was 12.6 µM (active); for `O=C(CSc1nc2ccccc2n1-c1ccccc1)Nc1ncc(Cl)cc1Cl`, 10 µM (active).
Consider `C=CCNC(=O)c1onc(CSc2ccc(Cl)cc2)c1C(=O)O`, for which the Potency entry was “inactive”.
For `Brc1cccc(OCCCCN2CCCCC2)c1` the value was 12.6 µM (active); for `Cc1ccc(-n2ncc3c(SCc4ccccn4)ncnc32)c(C)c1`, 14.1 µM (active); for `Cc1cc(C)cc(NC(=O)c2ccc(CN3CCc4ccccc4C3)cc2)c1`, 11.2 µM (active).
For `C=C1C(=O)O[C@@H]2C[C@@H](C)[C@@H]3C=CC(=O)[C@@]3(C)[C@@H](OC(C)=O)[C@H]12` the value was 1.41 µM (active).
For `Cc1ccc(-n2ncc3c2CC(C)(C)CC3NC(=O)c2c(C)noc2C)cc1` (stereo not drawn) the value was 12.6 µM (active).
Regarding `CCC[C@H]1C[C@H](C(=O)N[C@@H]([C@H]2O[C@@H](SC)[C@@H](O)[C@@H](O)[C@@H]2O)[C@H](C)Cl)N(C)C1`, the Potency was 0.199 µM (active).
With `COc1ccc(/C=C2\N=C(SC)N(c3ccccc3OC)C2=O)cc1` the figure was 12.6 µM (active); with `COc1ccc(S(=O)(=O)N2CCCN(S(=O)(=O)c3ccc(OC)c(C)c3)CC2)cc1C`, 12.6 µM (active).
Take `Cc1ccc(Nc2nc(=O)c3cccnc3s2)c(Br)c1`: the Potency entry was “inactive”.
With `CCc1ccc(/C=C2\SC(=S)N(CCCC(=O)Nc3ccccc3C(=O)O)C2=O)cc1` the figure was 15.8 µM (active); with `CC(C)(C)Sc1ccc([N+](=O)[O-])cc1C(=O)Nc1ccncc1`, 2.51 µM (active).
With `COC(=O)c1c(-c2ccccc2)csc1NC(=O)c1c(-c2ccccc2)noc1C` the figure was 14.1 µM (active); with `N#CC1=C(N)Oc2n[nH]c(-c3cccnc3)c2C1c1ccc([N+](=O)[O-])o1` (stereo not drawn), 15.8 µM (active).
With `O=C(/C=C/Sc1ncn[nH]1)c1ccc(Cl)cc1` the figure was 12.6 µM (active).
Take `COc1ccc(/C=C/C(=O)c2ccc(C(=O)/C=C/c3ccc(OC)c(OC)c3)cc2)cc1OC`: the Potency result was “inactive”.
For `C=CCNC(=O)c1onc(CSc2cccc(C)c2)c1C(=O)O` the value was “inactive”; for `COc1cccc(CNc2cc(C)ccn2)c1O`, 7.94 µM (active); for `CC1(CCc2ccc3c(c2)OCO3)NCCc2c1[nH]c1ccccc21` (stereo not drawn), 7.08 µM (active).
For `N#C/C(=C\c1c(Oc2ccccc2Cl)nc2ccccn2c1=O)C(=O)NC1CCS(=O)(=O)C1` (stereo not drawn) the value was 12.6 µM (active); for `COc1ccc(NC(=S)N2CCC(Cc3ccccc3)CC2)cc1OC`, 12.6 µM (active).
With `Cc1ccc(-c2nnc(N3CCOCC3)c3ccccc23)cc1S(=O)(=O)NCC1CCCO1` (stereo not drawn) the figure was 2.51 µM (active).

Source of the values: PubChem BioAssay AID504848 (National Center for Advancing Translational Sciences (NCATS), 2011).
